# Inconclusive results are not listed. Unmarked numbers belong to inactive results. The source made the active and inactive calls. Unless noted, calls follow the shape of the dose curve; as a rule, active = well fitted cell-killing curve with a large enough effect in the repeat runs (not every such curve was filed as active); inconclusive = weak or mixed curves, or effect the other way; inactive = no such curve, though single readings can be large or run the other way.
# Molecular target: Bile acid receptor (Homo sapiens) (UniProt Q96RI1)
# Test: qHTS assay to identify small molecule antagonists of the farnesoid-X-receptor (FXR) signaling pathway (AID 743217; active = well fitted inhibition curve with a large enough effect in the signal ratio in the repeat runs, not every such curve was filed as active; the % refers to the signal ratio)
# Conditions: HEK293T FXR-UAS-bla, beta-lactamase ratio, CDCA-stimulated, 16 h; series mostly up to 62.6 µM; activity change, negative = inhibition: at the top concentration
# How it was run: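 GeneBLAzer FXR-UAS-bla HEK 293T, CDCA-stimulated (50 uM final). Compound treatment 16 h, 37 °C. Detection: beta-lactamase cleavage of B/G FRET substrate, fluorescence.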
# % is scaled to controls: 0 for no effect and ±100 for the full control effect.
# Chain of Bile acid receptor (Homo sapiens) (Q96RI1 whole entry, looked up): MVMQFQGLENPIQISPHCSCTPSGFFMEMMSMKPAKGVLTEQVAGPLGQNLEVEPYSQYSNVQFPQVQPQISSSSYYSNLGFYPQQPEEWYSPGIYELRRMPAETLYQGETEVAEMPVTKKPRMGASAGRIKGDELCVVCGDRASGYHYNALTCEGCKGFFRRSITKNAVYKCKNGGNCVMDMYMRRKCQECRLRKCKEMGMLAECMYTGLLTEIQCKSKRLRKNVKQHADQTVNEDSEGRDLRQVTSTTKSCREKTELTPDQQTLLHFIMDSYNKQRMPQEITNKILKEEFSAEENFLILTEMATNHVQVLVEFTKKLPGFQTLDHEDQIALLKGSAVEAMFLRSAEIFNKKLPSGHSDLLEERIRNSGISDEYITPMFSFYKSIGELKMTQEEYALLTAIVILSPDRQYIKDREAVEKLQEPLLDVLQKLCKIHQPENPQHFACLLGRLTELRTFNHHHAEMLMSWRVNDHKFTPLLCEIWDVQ
row,Compound,"activity change, negative = inhibition"
1,COC(=O)c1ccccc1OC,-7.29%
2,c1cnccn1,-6.85% [at 81.1 µM]
3,COc1cc2nc(N3CCN(C(=O)c4ccco4)CC3)nc(N)c2cc1OC,12.8% [at 29.1 µM]
4,O=[N+]([O-])c1ccc(F)c(Cl)c1,-2.58%
5,CCCC[P+](C)(CCCC)CCCC,-8.3% [at 81.1 µM]
6,O[C@@H]([C@H](O)[C@H](O)CBr)[C@H](O)CBr,1.49%
7,CCCCCCOC(=O)C(C)CC (configuration not stated),-0.368%
8,O=[N+]([O-])c1ccc(O)cc1C(F)(F)F,4.51%
9,O=C(/C=C/c1ccc(O)c(O)c1)O[C@@H](C(=O)O)[C@@H](OC(=O)/C=C/c1ccc(O)c(O)c1)C(=O)O,-1.94%
10,CCCc1ccc(OCC(=O)N2CCN(C(=O)COc3ccc(CCC)cc3OC)CC2)c(OC)c1,6.59%
11,CCCCCCCC,6.84%
12,CC(C)CCOC(=O)/C=C/c1ccccc1,-3.09% [at 81.1 µM]
13,C/C=C/C=C/COC(=O)C(C)C,0.31%
14,CC(CO)Oc1ccccc1 (configuration not stated),-0.501% [at 81.1 µM]
15,OC12N=C(c3ccccc3)SC1Cc1cc(Cl)ccc12 (configuration not stated),5.15%
16,CC(=O)c1ccc(C(C)=O)cc1,2.4% [at 81.1 µM]

# Tested on: not listed separately
# Test: qHTS assay to identify small molecule agonists of the farnesoid-X-receptor (FXR) signaling pathway - cell viability counter screen (AID 743218; active = well fitted cell-killing curve with a large enough effect in the repeat runs; also: nearly all actives have a fitted effect of over 45% in size; also: potency is read from the fitted curve at half-maximal effect)
# Conditions: FXR-bla HEK293T viability, CellTiter-Glo luminescence, 16 h; series mostly up to 62.6 µM; viability change, negative = cytotoxic: at the top concentration
# How it was run: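 Parallel cytotoxicity test: compound-treated (16 h, 37 C) HEK 293T FXR-bla reporter cells were lysed with CellTiter-Glo and luminescence recorded.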
Compound,"viability change, negative = cytotoxic",Potency
CC(=O)[C@H]1CC[C@H]2[C@@H]3CCC4=CC(=O)CC[C@]4(C)[C@H]3CC[C@]12C,-14%,
COC(=O)c1ccccc1OC,0.951%,
c1cnccn1,4.55% [at 81.1 µM],
COc1cc2nc(N3CCN(C(=O)c4ccco4)CC3)nc(N)c2cc1OC,-21.7% [at 29.1 µM],
CCCC[P+](C)(CCCC)CCCC,22.6% [at 81.1 µM],
Cc1nc2n(c(=O)c1CCN1CCC(c3noc4cc(F)ccc34)CC1)CCCC2,-2.58%,
[Cu+],6.53%,
Cc1ccc(O)c(O)c1,-20.3%,
O=C(O)c1ccc2cc(C(=O)O)ccc2c1,-3.38% [at 81.1 µM],
C=Cc1cccc(C)c1,5.38%,
O=C(/C=C/c1ccc(O)c(O)c1)O[C@@H](C(=O)O)[C@@H](OC(=O)/C=C/c1ccc(O)c(O)c1)C(=O)O,-0.138%,
CCc1cccc(CC)c1NC(=O)CN(CC(=O)O)CC(=O)O,2.24%,
CCO[C@@H]1O[C@H](C(COCc2ccccc2)OCc2ccccc2)[C@H](OCc2ccccc2)[C@H]1O (some centres not stated),,21.1 µM (active)
CCCc1ccc(OCC(=O)N2CCN(C(=O)COc3ccc(CCC)cc3OC)CC2)c(OC)c1,1.13%,
COC1=C(OC)C(=O)C(CCCCCCCCCCO)=C(C)C1=O,17.5%,
CC(C)CCOC(=O)/C=C/c1ccccc1,-0.142% [at 81.1 µM],
CCCCN(CCCC)CC(O)c1cc(Cl)cc2c1-c1ccc(Cl)cc1/C2=C/c1ccc(Cl)cc1 (configuration not stated),,29.8 µM (active)
Cc1ccc(-c2ccccc2)cc1,-17.3%,
C/C=C/C=C/COC(=O)C(C)C,-25.3%,
CCCCCCCCCCOC(=O)c1ccccc1C(=O)OCCCCCCCC,-23.2%,
C=CC(C)(CCC=C(C)C)OC=O (configuration not stated),5.68%,
CC(CO)Oc1ccccc1 (configuration not stated),21.5% [at 81.1 µM],
OC12N=C(c3ccccc3)SC1Cc1cc(Cl)ccc12 (configuration not stated),2.45%,
O=C(O)c1cc(=O)c2ccccc2o1,-20.2%,
CC(=O)c1ccc(C(C)=O)cc1,-7.8% [at 81.1 µM],
CC[N+](CC)(CC)CCOC(=O)C(C1CCCC1)C1CCCC1,-1.41%,
CC(C)(C)CC(C)(C)c1ccc(Nc2ccc(C(C)(C)CC(C)(C)C)cc2)cc1,-9.89% [at 5.95 µM],
NC(=O)c1cccc([N+](=O)[O-])c1,2.33%,

# Molecular target: Bile acid receptor (Homo sapiens) (UniProt Q96RI1)
# Test: qHTS assay to identify small molecule agonists of the farnesoid-X-receptor (FXR) signaling pathway (AID 743220; active = well fitted activation curve with a large enough effect in the signal ratio in the repeat runs, not every such curve was filed as active; the % refers to the signal ratio)
# Conditions: HEK293T FXR-UAS-bla, beta-lactamase FRET ratio, 16 h; series mostly up to 62.6 µM; activation: at the top concentration
# How it was run: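 Beta-lactamase reporter under UAS control in GeneBLAzer FXR HEK 293T cells (5000/well) measured with LiveBLAzer FRET substrate after 2 h at room temperature. Compound exposure lasted 16 h at 37C.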
row,Compound,activation
1,c1cnccn1,1.28% [at 81.1 µM]
2,O=[N+]([O-])c1ccc(F)c(Cl)c1,2.47%
3,CCCC[P+](C)(CCCC)CCCC,2.91% [at 81.1 µM]
4,O[C@@H]([C@H](O)[C@H](O)CBr)[C@H](O)CBr,-0.7%
5,O=[N+]([O-])c1ccc(O)cc1C(F)(F)F,-0.713%
6,CC(CO)Oc1ccccc1 (configuration not stated),0.123% [at 81.1 µM]
7,OC12N=C(c3ccccc3)SC1Cc1cc(Cl)ccc12 (configuration not stated),-0.0855%
8,CC(=O)c1ccc(C(C)=O)cc1,-4.11% [at 81.1 µM]

# Tested on: not listed separately
# Test: qHTS assay to identify small molecule antagonists of the farnesoid-X-receptor (FXR) signaling pathway - cell viability counter screen (AID 743221); also: nearly all actives have a fitted effect of over 50% in size; also: potency is read from the fitted curve at half-maximal effect
# Conditions: FXR-bla HEK293T viability, CellTiter-Glo luminescence, 16 h; series mostly up to 62.6 µM; activity change, negative = cytotoxicity: at the top concentration
# How it was run: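 Cytotoxicity counter screen run in the FXR-bla reporter wells: HEK 293T cells exposed to compound with 50 uM (final) chenodeoxycholic acid for 16 h, 37 C, then viability measured by CellTiter-Glo luminescence after 30 min, room temperature.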
Compound,"activity change, negative = cytotoxicity",Potency
CC(=O)[C@H]1CC[C@H]2[C@@H]3CCC4=CC(=O)CC[C@]4(C)[C@H]3CC[C@]12C,-10.1%,
COC(=O)c1ccccc1OC,-10.3%,
c1cnccn1,-0.699% [at 81.1 µM],
COc1cc2nc(N3CCN(C(=O)c4ccco4)CC3)nc(N)c2cc1OC,15.3% [at 29.1 µM],
O=[N+]([O-])c1ccc(F)c(Cl)c1,0.336%,
CCCC[P+](C)(CCCC)CCCC,-27.1% [at 81.1 µM],
Cc1nc2n(c(=O)c1CCN1CCC(c3noc4cc(F)ccc34)CC1)CCCC2,3.26%,
O[C@@H]([C@H](O)[C@H](O)CBr)[C@H](O)CBr,7.69%,
[Cu+],4.82%,
Cc1ccc(O)c(O)c1,-0.111%,
O=C(O)c1ccc2cc(C(=O)O)ccc2c1,3.9% [at 81.1 µM],
CCCCCCOC(=O)C(C)CC (configuration not stated),-1.34%,
O=[N+]([O-])c1ccc(O)cc1C(F)(F)F,-1.72%,
O=c1[nH]c2ccccc2n1CCCN1CCN(C(c2ccccc2)c2ccccc2)CC1,-1.36%,
C=Cc1cccc(C)c1,-3.43%,
c1ccc(C(O[C@@H]2CCCN(CCc3ccc4c(c3)OCO4)C2)c2ccccc2)cc1,-17.9%,
O=C(/C=C/c1ccc(O)c(O)c1)O[C@@H](C(=O)O)[C@@H](OC(=O)/C=C/c1ccc(O)c(O)c1)C(=O)O,9.41%,
CCc1cccc(CC)c1NC(=O)CN(CC(=O)O)CC(=O)O,0.352%,

Compound,"activity change, negative = cytotoxicity",Potency
CCO[C@@H]1O[C@H](C(COCc2ccccc2)OCc2ccccc2)[C@H](OCc2ccccc2)[C@H]1O (some centres not stated),,13.3 µM (active)
CCCc1ccc(OCC(=O)N2CCN(C(=O)COc3ccc(CCC)cc3OC)CC2)c(OC)c1,4.53%,
CCCCCCCC,11.7%,
COC1=C(OC)C(=O)C(CCCCCCCCCCO)=C(C)C1=O,-17.4%,
CC(C)CCOC(=O)/C=C/c1ccccc1,9.4% [at 81.1 µM],
COc1ccc(-c2coc3cc(O)ccc3c2=O)cc1,-6.6%,
Oc1cc(Cl)cc(Cl)c1Cl,-22.8% [at 81.1 µM],
Cc1ccc(-c2ccccc2)cc1,3.66%,
C/C=C/C=C/COC(=O)C(C)C,0.0367%,
CCCCCCCCCCOC(=O)c1ccccc1C(=O)OCCCCCCCC,-23.2%,
C=CC(C)(CCC=C(C)C)OC=O (configuration not stated),-2.07%,
CC(CO)Oc1ccccc1 (configuration not stated),-9.5% [at 81.1 µM],
OC12N=C(c3ccccc3)SC1Cc1cc(Cl)ccc12 (configuration not stated),-1.76%,
O=C(O)c1cc(=O)c2ccccc2o1,-2.49%,
CC[N+](CC)(CC)CCOC(=O)C(C1CCCC1)C1CCCC1,-10.5%,
CC(C)(C)CC(C)(C)c1ccc(Nc2ccc(C(C)(C)CC(C)(C)C)cc2)cc1,1.78% [at 5.95 µM],
NC(=O)c1cccc([N+](=O)[O-])c1,10%,

# Reference: PubChem BioAssay (Tox21)
